An excerpt weighted towards active compounds, which were near 2.6% of everything screened.
AmpC nodet inh: blocks E. coli AmpC beta-lactamase in absence of detergent; AmpC nitrocefin hydrolysis, absorbance 480 nm, no detergent; P00811; Potency, µM (top dose mostly 28.7 µM), for inactives: top-dose activity change, negative = inhibition; AID 585; 1.8% of 71,000 active; note: % of control where 0% means no effect
Target sequence (P00811 whole entry, looked up): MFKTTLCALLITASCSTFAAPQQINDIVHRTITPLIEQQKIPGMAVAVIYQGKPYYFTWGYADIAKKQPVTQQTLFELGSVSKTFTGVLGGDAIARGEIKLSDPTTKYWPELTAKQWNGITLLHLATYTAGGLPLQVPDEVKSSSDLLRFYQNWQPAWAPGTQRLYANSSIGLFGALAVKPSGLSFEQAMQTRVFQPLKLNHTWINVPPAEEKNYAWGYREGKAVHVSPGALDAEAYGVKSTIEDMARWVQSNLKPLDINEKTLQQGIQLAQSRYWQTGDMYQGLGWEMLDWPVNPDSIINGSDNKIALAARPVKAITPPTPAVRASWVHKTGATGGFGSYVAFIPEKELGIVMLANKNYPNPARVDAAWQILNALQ
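AmpC, 20 mM phosphate pH 7.0; 15 min cpd preinc, RT; start with nitrocefin (800 uM stock); A480 kinetic read, 20 s intervals, 4 min. No-enzyme wells = negative control.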
LT uptake inh: anthrax lethal toxin internalization inhibition; Cells, anthrax lethal toxin internalization, FRET ratio (460/530); Potency, µM (titrated, usually from 40 µM), inactives show at the top dose activity change, negative = inhibition, most hits filed as inhibitors; 0.67% of 70,000 active; AID 912; note: % is set by controls: 0 for no effect and ±100 for the full control effect; nearly all actives have a fitted effect of over 50% in size
AmpC inh det: inhibitors of E. coli AmpC beta-lactamase with detergent; 0.09% of 71,000 active; Potency, µM (doses to about 28.7 µM), inactives show at the highest dose activity change, negative = inhibition; purified AmpC, nitrocefin hydrolysis with detergent; AID 584; active = well fitted curve in the direction sought with a large enough effect; inconclusive = small, poorly fitted or top-dose-only effect; note: % is set by controls: 0 for no effect and ±100 for the full control effect
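E. coli AmpC (5.3 nM) in 20 mM phosphate pH 7.0 with 0.01% Triton X-100, preincubated 15 min RT with compound; nitrocefin (2 uL of 800 uM stock) hydrolysis followed by 480 nm absorbance every 20 s over 4 min.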
Prx2 Sm inh: blocks S. mansoni peroxiredoxin 2 enzymatic activity. S. mansoni Prx2 activity coupled to TGR/GSH (TGR is thioredoxin glutathione reductase), NADPH fluorescence loss, qHTS. Potency, µM. 0.07% of 65,000 active. AID 448
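Prx2 activity was followed as the loss of NADPH fluorescence (ex 365/em 450 nm), read every 30 sec for 8 min after H2O2 start. The enzyme mix (50 nM Prx2, 25 nM TGR, GSH, NADPH; pH 7.4 phosphate buffer) was incubated with compound for 15 min at room temperature first.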
An asterisk follows results filed as active; ? = inconclusive; . = no result shown; ! = not confirmed by another sample; [ ] = dose if it differs, or a comment. Unless noted, calls come from the whole dose curve. Potency is the fitted concentration of half-maximal effect.

SMILES	AmpC nodet inh	LT uptake inh	AmpC inh det	Prx2 Sm inh
O=C(Nc1cnc2ccccc2c1)c1cccnc1	3.98µM*[single pt active]	-5.7%	10.4%	>57
COCCn1c(=O)c(-c2ccc(OC)cc2)nc2cnc(Nc3cccc(OC)c3)nc21	2.5%	-3.9%	-1.9%	>57
CC(=O)N1CCC2(CCN(Cc3nccs3)CC2)CC1	34.7%	13.7%	1.2%	>57
Cc1ccc(C#N)cc1	-14.6%	4.6%	8.2%	.
COc1ccc(N2CSC3=C(C#N)C(c4cccc(OC)c4OC)CC(=O)N3C2)cc1 (stereo not drawn)	3.98µM*[single pt active]	-11.7%	10.4%	>57
COC(=O)N[C@H](c1ccccc1)[C@@]1(C)C[C@@H]1[C@@H](C)C(=O)Nc1ccc2ccccc2c1	16.4%	10µM*	-4.4%	>57
CC(=O)N[C@H](c1ccccc1)[C@@]1(C)C[C@@H]1[C@@H](C)C(=O)Nc1ccc2ccccc2c1	89.6%	?	1.0%	>57
CCC(c1nnnn1Cc1cccs1)N1CCN(c2nc3ccccc3s2)CC1 (stereo not drawn)	35.7%	10µM*	7.9%	>57
CCCc1ccc(OCc2ccc(C(=O)N3CCN(c4ccccn4)CC3)o2)c(OC)c1	125.1%	12.6µM*	-5.2%	>57
Cc1ccc(NC(=O)CC2Oc3ccccc3NC2=O)c(C)c1 (stereo not drawn)	3.98µM*[single pt active]	0.4%	13.0%	>57
O=C(CCCn1c(=O)c2sccc2n(Cc2cc(=O)n3ccccc3n2)c1=O)NCc1ccco1	3.98µM*[single pt active]	-5.0%	17.9%	>57
COc1cccc(-c2csc3nnc(SCC(=O)c4ccc(NC(C)=O)cc4)n23)c1	12.2%	-8.2%	-5.9%	>57
O=C(O)C1=CC(=C(c2ccc(O)c(C(=O)O)c2)c2ccc(O)c(C(=O)O)c2)C=CC1=O	7.94µM*	?	10µM*	>57
C[C@@H]1Cc2cc3c(cc2C(c2ccc(N)cc2)=NN1)OCO3	-8.2%	?	-2.9%	>57
CCOC(=O)N1CCC(NC(=O)Cn2nc(Cc3ccncc3)c3ccccc3c2=O)CC1	3.98µM*[single pt active]	-10.3%	13.8%	>57
COC(=O)C1CCN(C(c2cc(OC)c(OC)c(OC)c2)c2sc3nc(C)nn3c2O)CC1 (stereo not drawn)	10.4%	-4.5%	8.7%	>57
CCOC(=O)SC1=N/C(=C\c2ccc(N(C)C)cc2)C(=O)S1	15.8µM*	-3.8%	5.01µM*	>57
Cc1cc(=O)oc2cc(OCC#N)ccc12	3.98µM*[single pt active]	-5.5%	9.4%	>57
O=c1[nH][nH]c(=S)c(=O)[nH]1	3.9%[5.75 µM]	-9.4%[8 µM]	-3.0%[5.75 µM]	>57
C[C@H](O)[C@H](O)[C@@H]1CNc2nc(N)[nH]c(=O)c2N1	-3.7%	9.3%	-3.5%	>57
COc1cc2nc(N3CCN(C(=O)[C@@H]4COc5ccccc5O4)CC3)nc(N)c2cc1OC	29.9%[12.8 µM]	?	-5.8%[12.8 µM]	>57
COc1ccc(-n2c(Cc3cc(=O)[nH]c(=O)[nH]3)nnc2SCC(=O)NC2CCCC2)cc1	3.98µM*[single pt active]	3.9%	13.5%	>57
COc1cccc2c1C(=O)c1c(O)c3c(c(O)c1C2=O)C[C@](O)(C(=O)CO)C[C@@H]3O[C@H]1C[C@H](N)[C@@H](O)[C@H](C)O1	1.6%[5.75 µM]	0.4%[8 µM]	-1.8%[5.75 µM]	>57
CCCc1cc(C(=O)Nc2sc3c(c2C#N)CCC3)no1	3.98µM*[single pt active]	?	9.8%	>57
c1ccc(-c2nnc(N3CCN(c4ccccn4)CC3)c3ccccc23)cc1	39.2%	10µM*	-3.9%	>57
SMILES	AmpC nodet inh	LT uptake inh	AmpC inh det	Prx2 Sm inh
COc1ccc(-c2cc(-c3cc(F)ccc3O)[nH]n2)cc1OC	78.5%	10µM*	4.1%	>57
O=C(Oc1ccc2c3c(c(=O)oc2c1)CCCC3)c1ccco1	1.6%	?	6.0%	55.5*
CCN1C(=O)[C@H]2[C@H]3[C@H](O)[C@H](O)C/C(=N/OCc4ccccc4)[C@@H]3CC[C@@H]2C1=O	.	-8.8%[1.6 µM]	.	.
CCn1c(=O)c2cc(C(=O)Nc3cc(C)on3)sc2c2ccccc21	3.98µM*[single pt active]	-8.1%	14.9%	>57
CCc1ccccc1N1CSC2=C(C#N)C(c3ccccc3F)CC(=O)N2C1 (stereo not drawn)	12.6µM*[single pt active]	-1.3%	1.9%	.
CN(C)C(=O)Cn1nc(-c2ccccc2)c2ccccc2c1=O	10.6%	4.1%	-3.2%	>57
CC(C)N(Cc1nc(-c2ccccc2)no1)C(=O)COc1ccccc1	3.98µM*[single pt active]	?	13.9%	>57
CC1=C(C(=O)Nc2ccccc2)C(c2ccco2)C(C#N)=C(SCC(=O)OC(C)C)N1 (stereo not drawn)	15.8%	?	5.8%	.
OC[C@H]1O[C@@H]2O[C@H]3[C@H](O)[C@@H](O)[C@@H](O[C@H]4[C@H](O)[C@@H](O)[C@@H](O[C@H]5[C@H](O)[C@@H](O)[C@@H](O[C@H]6[C@H](O)[C@@H](O)[C@@H](O[C@H]7[C@H](O)[C@@H](O)[C@@H](O[C@H]8[C@H](O)[C@@H](O)[C@@H](O[C@H]1[C@H](O)[C@H]2O)O[C@@H]8CO)O[C@@H]7CO)O[C@@H]6CO)O[C@@H]5CO)O[C@@H]4CO)O[C@@H]3CO	-1.8%	-25.0%	11.7%	.
CCOc1ccc(C2CC(c3cccc(C)c3)n3nc(N)nc3N2)cc1 (stereo not drawn)	30.6%	6.9%	10.2%	>57
O=C(c1ccncc1)N1CCC2(CC1)CCN(c1ccccc1)CC2	58.7%	7.6%	-3.1%	>57
COC(=O)c1ccccc1NC1c2ccccc2C(=O)N1c1cccnc1 (stereo not drawn)	3.98µM*[single pt active]	-9.5%	7.9%	>57
COc1ccc(O)c(-c2cc(-c3cccc(Br)c3)n[nH]2)c1	-20.4%	?	16.8%	.
O=C(Nc1nc2c(s1)CCCC2)c1ccc2ncsc2c1	77.5%	10µM*	12.7%	>57
CC(=O)c1ccc(OCC(O)CN2CCC(C)CC2)cc1 (stereo not drawn)	3.98µM*[single pt active]	-7.6%	12.3%	>57
N#Cc1sc2nc3c(c(-c4ccco4)c2c1N)CCCC3	12.6µM*[single pt active]	-13.9%	10.2%	>57
O=C(NCCN1CCN(C(=O)NC2CCCCC2)CC1)NC1CCCCC1	11.9%	-4.3%	-5.7%	>57
Cc1cc(Br)ccc1OCC(=O)N(Cc1nc(-c2ccccc2)no1)C(C)C	21.0%	?	3.1%	>57
CCCCN(C)CCCNC(=O)CC1Oc2ccccc2NC1=O (stereo not drawn)	3.98µM*[single pt active]	1.0%	13.1%	>57
COc1cccc(-c2cc(N)nn2C(=O)Nc2ccc(Cl)cc2)c1	3.98µM*[single pt active]	?	13.8%	>57
COc1cccc(Nc2ncc3nc(-c4cn(C)c5ccccc45)c(=O)n(CCC#N)c3n2)c1	-9.8%	?	-0.9%	>57
Cc1nn2cc(-c3ccc(Cl)cc3)nc2s1	-8.5%	-6.7%	15.1%	>57
COc1ccc(OCC2Cc3c(-c4ccccc4)nc4c(c3CO2)CN(CCOc2ccccc2)CC4)cc1 (stereo not drawn)	.	-20.1%[8 µM]	.	.
CN(C)CN1C(=O)S/C(=C2/C(=O)N(CN(C)C)c3ccccc32)C1=O	0.8%[5.75 µM]	-15.7%[8 µM]	-1.2%[5.75 µM]	>57
Cn1c(=O)c2cc(S(=O)(=O)NC(C(=O)NCc3cccnc3)c3ccccc3)ccc2n(C)c1=O (stereo not drawn)	3.98µM*[single pt active]	-6.6%	14.2%	>57
O=C(Cc1ccccc1)Nc1nc2ccccc2[nH]1	-16.7%	-6.7%	-4.8%	>57
Cc1n[nH]c(C)c1S(=O)(=O)N1CCCC(C(=O)NC2CCCc3ccccc32)C1 (stereo not drawn)	3.98µM*[single pt active]	-10.3%	11.2%	>57
Cc1ccc(-c2csc(N)n2)s1	?	?	-1.6%	>57
COc1ccc(C(O)C(CN2CCOCC2)c2ccccc2)cc1F (stereo not drawn)	3.9%	2.0%	4.9%	>57
